Screens: PubChem BioAssay, several laboratories
SENP8 block-1 = human SENP8 protease inhibitors, primary screen, biochemical, fluorescence, Nedd8 protein substrate, uHTS; AID 602440, 2012; inhibition, % at 20 µM; recombinant SENP8; Sentrin-specific protease 8 (Homo sapiens), Q96LD8; hit rate 0.64% among 360,000; in the data active = inhibition mostly above about 40%, no sharp cut-off; inactive = mostly below about 27%
SENP8 block-2 = SENP8 protease inhibitors, primary screen, biochemical, luminescence | purified SENP8, Z-RLRGG-aminoluciferin cleavage | Sentrin-specific protease 8 (Homo sapiens), Q96LD8 | hit rate 1.2% among 330,000 | inhibition, % at 10 µM; in the data active = inhibition above about 50%
SENP7 inh = SENP7 protease inhibitors, primary screen, biochemical, luminescence, uHTS | Sentrin-specific protease 7 (Homo sapiens), Q9BQF6 | recombinant SENP7, Z-RLRGG-aminoluciferin luminescence, 40 min | inhibition, % at 5 µM | hit rate 1.5% among 330,000 | AID 434973, 2010;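 active = inhibition above about 50% at the single test dose, limit read from the data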
Target sequence (Q9BQF6 706-1050 limits assumed): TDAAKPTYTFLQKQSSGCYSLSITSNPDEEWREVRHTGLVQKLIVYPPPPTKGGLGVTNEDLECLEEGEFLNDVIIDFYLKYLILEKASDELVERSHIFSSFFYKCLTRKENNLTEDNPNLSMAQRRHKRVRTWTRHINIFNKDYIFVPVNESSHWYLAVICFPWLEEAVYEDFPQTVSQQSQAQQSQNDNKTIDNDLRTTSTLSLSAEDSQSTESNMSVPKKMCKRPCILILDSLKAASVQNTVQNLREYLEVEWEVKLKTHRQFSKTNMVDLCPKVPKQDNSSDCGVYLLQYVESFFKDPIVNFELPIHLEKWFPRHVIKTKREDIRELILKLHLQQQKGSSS
AHR activator = AHR activators, primary screen, cell-based, luminescence, luciferase reporter, human | Aryl hydrocarbon receptor (Homo sapiens), P35869 | AHR-responsive luciferase reporter cells | activation, % at 5 µM | hit rate 2.5% among 320,000; in the data active = activation above about 47%
EBI2 antag = EBI2 receptor antagonists, beta-arrestin recruitment, primary screen, cell-based, luminescence, 7a,25-OHC stimulation, uHTS; 7a,25-OHC stimulated; inhibition, % at 5 µM; hit rate 0.81% among 360,000; in the data active = inhibition above about 38%;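 note: enzyme fragment complementation signal reports receptor beta-arrestin coupling in cells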
SENP6 block = SENP6 protease inhibitors, primary screen, biochemical, luminescence, uHTS | inhibition, % at 10 µM | Sentrin-specific protease 6 (Homo sapiens), Q9GZR1 | hit rate 1.8% among 330,000 | Recombinant SENP6 catalytic domain, aminoluciferin luminescence;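 active = inhibition above about 50% at the single tested dose, limit read from the data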
SENP8 confirm = SENP8 protease inhibitors, retest, confirmation, biochemical, luminescence, single concentration; inhibition, % at 12.5 µM; shares compounds with SENP7 inh; AID 488912, 2010; hit rate 40% among 6,200; Recombinant SENP8, Z-RLRGG-aminoluciferin luminescence, 60 min;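 active = mean inhibition across replicates above about 50%, limit read from the data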
SENP6 confirm = SENP6 protease inhibitors, confirmation, biochemical, luminescence, single concentration. shares compounds with SENP7 inh. recombinant SENP6, Z-RLRGG-aminoluciferin luminescence. inhibition, % at 12.5 µM. hit rate 58% among 6,200. AID 488915, 2010
SENP7 conf = SENP7 protease inhibitors, retest, confirmation, biochemical, luminescence, single concentration; inhibition, % at 12.5 µM; recombinant SENP7, Z-RLRGG-aminoluciferin luminescence, 40 min; hit rate 69% among 6,200; shares compounds with SENP7 inh
Casp3 SENP sel = caspase-3 protease inhibitors, confirmation, selectivity assay for SENP inhibitor project, biochemical, single concentration | purified caspase-3, Z-DEVD-aminoluciferin luminescence, 60 min | shares compounds with SENP7 inh | hit rate 60% among 6,200 | inhibition, % at 12.5 µM;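 active = mean inhibition above about 50%, limit read from the data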
Target sequence (P42574 28-227 limits assumed): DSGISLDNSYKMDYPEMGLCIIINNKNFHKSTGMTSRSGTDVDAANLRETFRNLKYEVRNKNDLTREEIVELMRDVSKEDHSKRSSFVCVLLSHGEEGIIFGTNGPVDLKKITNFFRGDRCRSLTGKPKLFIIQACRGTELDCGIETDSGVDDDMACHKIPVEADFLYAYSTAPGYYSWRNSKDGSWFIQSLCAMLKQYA
Luc interf = interferes with luciferase luminescence in SENP counter-screen | shares compounds with SENP7 inh | Pre-incubated SENP8/Z-RLRGG-aminoluciferin, luciferase luminescence interference | inhibition, % at 12.5 µM | hit rate 39% among 6,200 | AID 488919;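 active = mean inhibition above about 50% when retested at one dose, limit read from the data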
Of the large screens only hits and unclear results are named; the others gave an inactive call (follow-up assays come after a bar, where shown). Rows were chosen to be rich in hits. Some 5% of all compounds tested hit in one or more screens of this group.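 Rule for the calls, unless noted: active = mean inhibition above about 50% in the one-dose retest (limit read from the data); inactive = the rest.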

O=C(CN1CCN(S(=O)(=O)c2ccc(Br)s2)CC1)N1CCCCC1	none
Cc1ccc(CNC(=O)c2cc3c(-c4ccc(Cl)cc4)nn(C)c3s2)o1	none
COc1ccc(-c2cn3c(n2)CCC3)cc1	none
C=CCn1c2ccccc2c(=O)c2cc(C#CC3(O)CCCCC3)ccc21	SENP8 block-2 70.9, SENP6 block 75.8 | SENP8 confirm inactive | SENP6 confirm 78.7 | SENP7 conf 93.1 | Casp3 SENP sel 59.9 | Luc interf inactive
O=C(Nc1ccc2ccccc2c1)c1cnccn1	SENP7 inh 74.7, SENP6 block 65.3 | SENP8 confirm 52.3 | SENP6 confirm 73.3 | SENP7 conf 91.8 | Casp3 SENP sel 81.5 | Luc interf inactive
CC(C)c1ccc2oc3nc(N)c(C(=O)O)cc3c(=O)c2c1	SENP8 block-2 96.2, SENP7 inh 101.2, SENP6 block 97.0 (no result: SENP8 block-1, EBI2 antag) | SENP8 confirm 98.3 | SENP6 confirm 99.0 | SENP7 conf 101.7 | Casp3 SENP sel 97.1 | Luc interf 91.3
c1ccc(-c2nc(-c3ccccn3)no2)cc1	SENP8 block-2 95, SENP7 inh 101, SENP6 block 96 | SENP8 confirm 98 | SENP6 confirm 99 | SENP7 conf 103 | Casp3 SENP sel 99 | Luc interf 97
c1ccc2c3c(cc(N4CCOCC4)c2c1)OC1(N2CCOCC2)CCCCC1O3 (configuration not stated)	SENP6 block 80.0 | SENP8 confirm inactive | SENP6 confirm inactive | SENP7 conf inactive | Casp3 SENP sel inactive | Luc interf inactive
CCn1c(=N)n(CC(=O)c2cccc([N+](=O)[O-])c2)c2ccccc21	none
COc1ccc(NC(=O)n2ncc3cc(Cl)ccc32)cc1OC	SENP6 block 60 | SENP8 confirm inactive | SENP6 confirm 59 | SENP7 conf inactive | Casp3 SENP sel inactive | Luc interf inactive
Cn1ncc(N)c1C(=O)Nc1cccc(C(F)(F)F)c1	none
CCOC(=O)Cc1ccc2sc(-c3ccccc3)nc2c1	SENP8 block-2 95, SENP7 inh 99, SENP6 block 97 | SENP8 confirm 98 | SENP6 confirm 99 | SENP7 conf 102 | Casp3 SENP sel 97 | Luc interf 92
COc1cc(OC)cc(C(=O)Nc2cccc(C(C)=O)c2)c1	SENP7 inh 68, SENP6 block 65 | SENP8 confirm 58 | SENP6 confirm 53 | SENP7 conf 82 | Casp3 SENP sel 78 | Luc interf 63
CC(=O)Nc1nc(COc2ccccc2)cs1	none
O=C(/C=C/Nc1ccc([N+](=O)[O-])cc1)c1ccc(Br)cc1	none
CN(C)CCCN(C(=O)COc1ccc(Cl)cc1)c1nc2ccc(F)cc2s1	SENP6 block 55 | SENP8 confirm inactive | SENP6 confirm inactive | SENP7 conf inactive | Casp3 SENP sel inactive | Luc interf inactive
Cc1occc1-c1nnc(SC(C)C(=O)Nc2ccccc2F)o1 (configuration not stated)	none (no result: AHR activator)
O=C(Nc1cccnc1)c1ccc(-c2ccc(Cl)cc2)o1	none
CN(C)c1ccc(CNc2nc3cc(-c4ccc(F)cc4)sc3c(=O)n2C)cc1	none (no result: SENP8 block-2, SENP7 inh, AHR activator, SENP6 block)
CCCNC(=O)c1ccc(-c2nc3ccccc3s2)s1	SENP8 block-2 84, SENP7 inh 87, SENP6 block 89 | SENP8 confirm inactive | SENP6 confirm 86 | SENP7 conf 99 | Casp3 SENP sel 55 | Luc interf inactive
Cc1cccc(N=C2NC(=O)/C(=C/c3cccs3)S2)c1	SENP6 block 52 | SENP8 confirm inactive | SENP6 confirm inactive | SENP7 conf inactive | Casp3 SENP sel inactive | Luc interf inactive
O=C(Nc1sc2c(c1C(=O)O)CCCCC2)c1ccccc1	SENP8 block-2 94.8, SENP7 inh 83.0, SENP6 block 99.5 | SENP8 confirm 97.3 | SENP6 confirm 99.8 | SENP7 conf 103.4 | Casp3 SENP sel 97.7 | Luc interf 98.5
CCc1cccc(C)c1NC(=O)CO/N=C(\N)CC(=O)NC1CCCCC1	none
CCOc1cc2c(C#N)c(N3CCNCC3)nc(N)c2c(N)n1	SENP6 block 88 | SENP8 confirm inactive | SENP6 confirm inactive | SENP7 conf inactive | Casp3 SENP sel inactive | Luc interf inactive
O=C(O)c1ccc(COc2c(F)c(F)cc(F)c2F)cc1	SENP6 block 80 | SENP8 confirm 66 | SENP6 confirm 67 | SENP7 conf 90 | Casp3 SENP sel 90 | Luc interf 79
CCOC(=O)C1CCN(S(=O)(=O)c2c(C)[nH]c(C)c2C(=O)N2CCCCC2)CC1	none
O=Cc1ccccc1OCc1ccc2c(c1)OCO2	SENP8 block-2 91, SENP7 inh 92, SENP6 block 97 | SENP8 confirm 96 | SENP6 confirm 97 | SENP7 conf 101 | Casp3 SENP sel 95 | Luc interf 90
CCS(=O)(=O)N1Cc2ccccc2CC1C(=O)Nc1cccc(S(=O)(=O)N(C)C)c1 (configuration not stated)	none
Cc1cnc(C(=O)Nc2ccc(F)cc2)cn1	SENP7 inh 58, SENP6 block 61 | SENP8 confirm inactive | SENP6 confirm inactive | SENP7 conf 74 | Casp3 SENP sel 81 | Luc interf inactive
O=C(N/N=C/c1cc2c(cc1Cl)OCO2)c1cccc(Br)c1	SENP6 block 51 | SENP8 confirm inactive | SENP6 confirm inactive | SENP7 conf inactive | Casp3 SENP sel inactive | Luc interf inactive
O=c1[nH]nc(CNc2ccc(C(F)(F)F)cc2)c2ccccc12	none
